An excerpt weighted towards active compounds, which were near 21% of everything screened.
IL-1B inflam inh: qHTS for Inhibitors of Inflammasome Signaling: IL-1-beta AlphaLISA Primary Screen; actives 4.7% (n = 360,000); THP-1 LPS/ATP IL-1B secretion, AlphaLISA, 16 h; active compounds read low; activity change, % at 57.5 µM; in the data active means activity change below about -50%; inconclusive means mostly about -30% to -49%
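THP-1 cells pretreated 1 hr with compounds (up to 57.5 uM final), then stimulated with LPS (250 ng/mL final) plus ATP (1.25 mM final); secreted IL-1B measured by AlphaLISA after 16 hr, decreased signal indicating inhibition.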
ELG1 DNA repair: qHTS screen for small molecules that inhibit ELG1-dependent DNA repair in human embryonic kidney (HEK293T) cells expressing luciferase-tagged ELG1; HEK293T ELG1-luciferase reporter, luminescence, 16 h; DNA damage induced by 5-fluorouridine; Potency, µM (top dose mostly 46.1 µM), hits mostly inhibitors; actives 2.3% (n = 330,000); AID 504467, 2011; further: nearly all actives have a fitted effect of over 55% in size
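Reporter activity after DNA damage by 5-fluorouridine is monitored. Compound-treated cells incubate 16 hr at 37 °C, then ONE-Glo is added for 30 min before luminescence reading.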
RORgamma inh: qHTS for inhibitors of ROR gamma transcriptional activity; Drosophila S2 Gal4-RORgamma UAS-luciferase reporter, 20 h; actives 5.4% (n = 310,000); Potency, µM (titrated, usually from 53.6 µM), usual class: inhibitors; further: nearly all actives have a fitted effect of over 60% in size
Target sequence (P51450 whole entry, looked up, the tested form may be a part): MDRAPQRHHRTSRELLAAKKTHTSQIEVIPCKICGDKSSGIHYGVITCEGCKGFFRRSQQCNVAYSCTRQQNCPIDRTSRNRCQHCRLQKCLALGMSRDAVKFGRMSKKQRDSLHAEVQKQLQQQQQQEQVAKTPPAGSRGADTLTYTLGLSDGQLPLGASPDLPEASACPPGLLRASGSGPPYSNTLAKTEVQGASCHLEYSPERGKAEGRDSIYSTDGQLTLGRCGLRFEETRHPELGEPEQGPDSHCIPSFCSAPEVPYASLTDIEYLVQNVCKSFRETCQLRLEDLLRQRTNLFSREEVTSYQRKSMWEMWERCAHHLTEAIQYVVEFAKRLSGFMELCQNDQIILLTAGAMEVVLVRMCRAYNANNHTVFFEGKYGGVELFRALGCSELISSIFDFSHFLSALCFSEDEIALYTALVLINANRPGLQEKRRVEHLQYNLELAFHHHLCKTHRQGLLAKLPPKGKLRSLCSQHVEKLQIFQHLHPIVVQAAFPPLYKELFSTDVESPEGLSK
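Luciferase reporter read in Schneider cells carrying Gal4-RORγ (mouse) and UAS-Photinus luciferase; cells given compound 1 h before 700 uM copper sulfate induction, then incubated 20 h at ambient temperature.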
DT40 TDP1 CPT: qHTS for Inhibitors of human tyrosyl-DNA phosphodiesterase 1 (TDP1): qHTS in cells in presence of CPT; chicken DT40 Tdp1-/-;hTDP1 cells + 20 nM CPT, ATP luminescence, 48 h; Potency, µM (top dose mostly 46.2 µM), usual class: inhibitors; actives 12% (n = 420,000); further: nearly all actives have a fitted effect of over 55% in size
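Cell growth measured by CellTiter-Glo luminescence after a minimum 48 h, 37 C compound exposure with 20 nM CPT in Tdp1-knockout DT40 cells stably expressing hTDP1, seeded 400/well; qHTS titration format.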
Gal4-VP16 FLuc: VP16 counterscreen qHTS for inhibitors of ROR gamma transcriptional activity | Drosophila S2 Gal4-VP16 UAS-luciferase, luminescence, 20 h | Potency, µM (top dose mostly 53.6 µM), usual class: inhibitors | actives 3.5% (n = 310,000);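 further: Gal4-VP16 expression switched on by copper sulfate through the metallothionein promoter; nearly all actives have a fitted effect of over 50% in size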
DT40 TDP1 no CPT: qHTS for Inhibitors of human tyrosyl-DNA phosphodiesterase 1 (TDP1): qHTS in cells in absence of CPT. DT40 Tdp1-/- hTDP1 cells, no CPT, ATP luminescence, 48 h. Potency, µM (doses to about 46.2 µM), most hits filed as inhibitors. actives 15% (n = 420,000); further: nearly all actives have a fitted effect of over 55% in size
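A cellular qHTS used chicken DT40 cells lacking endogenous Tdp1 but carrying stably transfected human TDP1. Compounds were applied without camptothecin, and cell growth kinetics were judged by ATP-dependent luminescence after ≥48 hr.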
A number is an active result; – = inactive; ? = inconclusive; · = not tested or not shown; [ ] = remark or other dose. Unless noted, the call rests on the fitted dose curve; in most records, active means well fitted curve in the direction sought with a large enough effect; inconclusive means small, poorly fitted or top-dose-only effect, or another doubt; inactive means no such curve, though single readings can be large; an effect the other way counts as inactive or inconclusive.

SMILES | IL-1B inflam inh | ELG1 DNA repair | RORgamma inh | DT40 TDP1 CPT | Gal4-VP16 FLuc | DT40 TDP1 no CPT
CC1=C(C(N)=O)C(c2ccc(C(C)C)cc2)n2nc(SCc3ccccc3)nc2N1 (stereo unspecified) | · | · | · | – | · | –
Cc1cccc(C2c3[nH]c4ccccc4c3CCN2C(=O)c2nn(C)c(=O)c3ccccc23)n1 (stereo unspecified) | -59 | ? | – | ? | – | ?
CC12C=C(/C=C/CCc3ccco3)C(C)(C1)[C@H](CCc1ccco1)CC2=O (stereo partly specified) | · | · | – | · | – | ·
CCCCCn1c(=N)n(CC(O)COc2cccc(C)c2)c2ccccc21 (stereo unspecified) | · | · | · | 2.91µM | · | 2.06µM
Cc1ccc2c(=O)n3c(nc2c1)C(Cc1ccccc1)NC(=O)c1cc(Cl)ccc1-3 (stereo unspecified) | · | – | · | · | · | ·
COC(=O)C[C@@H]1C[C@H]2c3cc(N(C)C)ccc3O[C@H]2[C@H](CO)O1 | – | · | · | – | · | –
CC1CCCCC1Nc1ncnc2sccc12 (stereo unspecified) | – | – | ? | 18.4µM | ? | ?
CC(=O)Nc1cc(-c2ccccc2N(C)C)cn2c(-c3ccccc3)cnc12 | – | · | · | 16µM | · | 23µM
CN(Cc1ccccc1)c1ccc(-c2nc(-c3ccncc3)no2)cc1[N+](=O)[O-] | · | · | · | 21µM | · | 18µM
O=C(O)CCSc1nnc(COc2cccc3ccccc23)n1-c1cccc(Cl)c1 | – | – | – | – | – | –
CCOC(=O)c1c(NC(=O)C2COc3ccccc3O2)sc(C(C)=O)c1C (stereo unspecified) | – | – | – | 7.3µM | – | 6.5µM
Cc1ccccc1-c1cc(C(=O)Nc2sc(C)c(C)c2C(N)=O)c2ccccc2n1 | – | ? | – | 16µM | – | 18µM
O=C(CCNC(=O)OCC1c2ccccc2-c2ccccc21)NOCc1ccccc1 | – | – | · | 3.26µM | · | 4.11µM
CC(NC(=O)COC(=O)c1ccc([N+](=O)[O-])s1)c1ccccc1 (stereo unspecified) | – | – | 11.2µM | ? | – | –
COc1ccc(CNC(=O)C2=C(C)C(=O)OC23CCCCC3)cc1OC | · | · | · | – | · | ?
CCOc1ccc(-c2nnc3ccc(SCc4ccc(C(=O)OC)o4)nn23)cc1 | – | 21µM | – | ? | ? | 16µM
CC1CCN(Cc2ccc(NC(=O)C3CCN(c4nnc(-n5cccc5)s4)CC3)cc2)CC1 | – | – | – | 18.4µM | – | ?
O=C(CN1C(=O)S/C(=C\c2ccc(Cl)cc2)C1=O)NC1C=CS(=O)(=O)C1 (stereo unspecified) | -69 | – | – | 5.2µM | – | ?
CCCCNC(=S)NNC(=O)c1nn(C)c(C)c1Cl | – | – | ? | – | – | –
CC(=O)Nc1ccc(Nc2cc(C(C)C)nc3c(-c4ccccc4)c(C)nn23)cc1 | -75.8 | ? | ? | ? | ? | ?
Cc1ccc(C(O)c2ncc(-c3ccccc3Cl)[nH]2)cc1F (stereo unspecified) | – | · | · | ? | · | ?
Cc1ccc2c(c1)C(c1ccccc1)N(C(=O)CC(C)C)CC(=O)N2 (stereo unspecified) | – | – | – | – | – | –
Cc1ccc(C)c2c1[nH]c1ccccc12 | – | – | – | – | – | –
COc1ccc(-c2nc(-c3cccs3)c(-c3cccs3)[nH]2)cc1O | – | ? | – | 16µM | – | 13µM
CCOC(=O)c1c(NC(=O)c2ccc(S(=O)(=O)N3CCCC(C)C3)cc2)sc2c1CC(C)(C)NC2(C)C (stereo unspecified) | · | · | · | 16µM | · | 21µM
SMILES | IL-1B inflam inh | ELG1 DNA repair | RORgamma inh | DT40 TDP1 CPT | Gal4-VP16 FLuc | DT40 TDP1 no CPT
COC(=O)COc1cccc2c(=O)n(CC(=O)N3CCCc4ccccc43)ccc12 | – | ? | – | – | – | –
Cc1nn(-c2ccccc2)c(C)c1/C=N/NC(=O)c1cc(-c2ccc(Br)s2)[nH]n1 | – | 8.2µM | ? | 2.91µM | –[0.365 µM] | 4.61µM
CCN1c2ccccc2S(=O)(=O)c2ccccc21 | – | – | – | – | – | –
CN(Cc1ccccc1)C(=O)c1[nH]cnc1C(=O)N[C@@H](Cc1ccccc1)C(=O)OCc1ccccc1 | – | – | 10µM | ? | 10µM | ?
CCCSc1nnc2c(n1)OC(c1cccs1)Nc1ccc(Br)cc1-2 (stereo unspecified) | · | · | · | – | · | –
O=[N+]([O-])c1ccc(C(O)CN2CCN(C/C=C/c3ccccc3)CC2)cc1 (stereo unspecified) | ? | ? | – | ? | – | 29.1µM
CCCCNC(=O)c1cccc(-n2c(C)nc3cccnc32)c1 | · | · | · | – | · | –
COc1ccccc1Oc1ccc(N/C=C/C(=O)c2ccco2)cc1 | -52 | ? | ? | ? | –[10 µM] | 18µM
O=c1[nH]nnc2c1cnn2-c1ccccc1 | – | · | · | – | · | –
Cc1occc1-c1nnc(SCCCC(=O)c2ccc(F)cc2)n1C | – | – | – | 18µM | ? | 16µM
CCC(C)NC(=O)Cn1c(=O)n(Cc2ccc(C(=O)NCc3ccc(C)cc3)cc2)c(=O)c2ccccc21 (stereo unspecified) | · | · | · | 10µM | · | 23µM
C[C@H](O/N=C1/[C@H]2O[C@@H]2[C@@H](O)[C@H]2[C@H]1CCn1c(=O)n(-c3ccccc3)c(=O)n12)c1cn([C@H](CO)Cc2ccccc2)nn1 | · | · | –[10 µM] | · | –[10 µM] | ·
Cc1ccc(-c2nc3ccc(Br)cn3c2Cc2ccsc2)cc1 | – | · | · | 14.6µM | · | 23.1µM
COc1cccc(CN2CC(C(=O)N3CCOCC3)CCC2=O)c1 (stereo unspecified) | – | ? | – | – | – | –
CCN(CC)C(=O)c1ccc(/C=C/c2c[nH]c3ccccc23)[n+](C)c1 | – | ? | – | – | – | ?
Cc1nn(C)c(Cl)c1CN1CCCC(C(=O)Nc2ccc(-c3cscn3)cc2)C1 (stereo unspecified) | -69 | ? | – | 16µM | – | ?
COc1ccc(N(C(=O)C(C)C)S(=O)(=O)c2ccc3ccccc3c2)cc1 | – | – | – | 15µM | – | ?
COc1ccc(C(=O)NC2CCCc3ccccc32)cc1 (stereo unspecified) | – | – | – | – | ? | ?
CCOC(=O)CCCCCC(=O)Nc1ccc2c(c1)C(=O)N([C@@H](C)CO)C[C@H](C)[C@H](CN(C)C(=O)c1ccccc1)OCCCC[C@H](C)O2 | – | · | · | – | · | ?
CN(CC(=O)Nc1ccc(F)cc1)C(=O)c1ccc(N2C(=O)CCC2=O)cc1 | – | – | · | – | · | –
CCOc1ccc(-c2cc(C(=O)NCCCN3CCOCC3)c3ccccc3n2)cc1 | – | – | – | ? | – | –
Cc1cc(NC(=O)CCN2CCN(C/C=C/c3ccccc3)CC2)ccc1Br | -82 | ? | – | ? | – | ?
Cc1cccc(-c2c3c(=O)n(C)c(=O)n(C)c3c3nnc4ccccc4n23)c1 | – | · | · | ? | · | 6.51µM

High-throughput results from PubChem.
